# Where “and” joins values, the source holds several entries; their conditions need not be identical. Equal values may be shown once. Results filed as inconclusive are left out. Where a call stands in place of a potency, no number is given. Some compounds were tested as several samples or in several runs, with calls that do not always agree. Calls of active or inactive are those of the source. Unless noted, calls come from the whole dose curve; as a rule, active = well fitted curve in the direction sought with a large enough effect in the repeat runs; inconclusive = weak or mixed curves; inactive = no such curve, though single readings can be large; an effect the other way counts as inactive or inconclusive.
# Experiments:
# [1] = qHTS assay to identify small molecule antagonists of the estrogen receptor alpha (ER-alpha) signaling pathway using the BG1 cell line in the presence of 0.1 nM 17-beta-estradiol - cell viability counter screen (AID 1259241); note: nearly all actives have a fitted effect of over 40% in size; note: potency is the fitted concentration of half-maximal effect
# In short: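 CellTiter-Fluor read (30 min, 37C) on ER-alpha/ERE-luc VM7Luc4E2 cells; 22 hr compound treatment; agonist 0.1 nM E2 final; same-well multiplex.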
# [2] = qHTS assay to identify small molecule antagonists of the androgen receptor (AR) signaling pathway using the MDA cell line in the presence of 0.5 nM R1881 - cell viability counter screen (AID 1259242); note: nearly all actives have a fitted effect of over 45% in size; note: potency is the fitted concentration of half-maximal effect
# In short: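 MDA-kb2 cells (human breast carcinoma, stably carrying MMTV-luciferase reporter) were exposed to compounds with 0.5 nM R1881 (final) for 16 hr at 37C, 0% CO2; viability then read as live-cell protease fluorescence (CellTiter-Fluor, 30 min) in the same wells.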
# [3] = qHTS assay to identify small molecule HDAC inhibitors (AID 1259364); note: nearly all actives have a fitted effect of over 45% in size; note: potency is the fitted concentration of half-maximal effect
# In short: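 Wild-type HCT-116 cells were plated overnight, exposed to compounds for 2 h at 37 °C, then given HDAC-Glo class I/II luminogenic reagent for 30 min at room temperature before luminescence was read.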
# [4] = qHTS assay to identify small molecule HDAC inhibitors - cell viability counter screen (AID 1259365); note: series mostly up to about 92 µM; nearly all actives have a fitted effect of over 50% in size
# In short: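 To flag cytotoxic hits, 1,500 wild-type HCT-116 cells per well, plated the day before, receive test compounds for 2hr at 37 C before CellTiter-Glo reagent and a luminescence read.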
# [5] = qHTS assay to identify small molecule agonists of the sonic hedgehog signaling (Shh) pathway - cell viability counter screen (AID 1259366); note: nearly all actives have a fitted effect of over 50% in size; note: potency is the fitted concentration of half-maximal effect
# In short: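 Fluorescence from CellTiter-Fluor reports live cells in this counter screen. NIH/3T3-derived Gli1-Luc reporter cells receive test compounds for 24hr at 37C; reagent goes in at 23hr.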
# [6] = qHTS assay to identify small molecule agonists of the sonic hedgehog signaling (Shh) pathway (AID 1259368; calls by dose curve; note: nearly all actives have a fitted effect of over 15% in size; note: potency is the fitted concentration of half-maximal effect)
# In short: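 NIH/3T3-derived 3T3Gli1-Luc cells carrying a stably integrated Gli1 response element–firefly luciferase reporter were plated, left 4 hr at 37 C, then given compounds in DMSO for 24 hr. Luminescence was read 30 min after adding luciferase reagent.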
# [7] = qHTS assay to identify small molecule antagonists of the sonic hedgehog signaling (Shh) pathway (AID 1259369; calls by dose curve; note: nearly all actives have a fitted effect of over 45% in size; note: potency is the fitted concentration of half-maximal effect)
# In short: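 NIH/3T3-derived 3T3Gli1-Luc cells with stably integrated Gli1-Luc reporter were preincubated 4hr at 37 C, then given compounds in DMSO plus Shh conditioned medium and incubated 24hr. Firefly luciferase luminescence read after 30min reagent at room temperature.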
# [8] = target: Estrogen receptor beta (Homo sapiens) (UniProt Q92731); assay: qHTS assay to identify small molecule agonists of the estrogen receptor beta (ER-beta) signaling pathway (AID 1259377; active = well fitted activation curve with a large enough effect in the signal ratio in the repeat runs, not every such curve was filed as active; the % refers to the signal ratio)
# In short: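 Screening used GripTite ER-beta-UAS-bla cells held in 2% charcoal-stripped FBS medium. After overnight (16 hr) compound incubation at 37C, beta-lactamase activity was detected with a FRET substrate by fluorescence.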
# [9] = target: Estrogen receptor beta (Homo sapiens) (UniProt Q92731); assay: qHTS assay to identify small molecule antagonists of the estrogen receptor beta (ER-beta) signaling pathway (AID 1259378; active = well fitted inhibition curve with a large enough effect in the signal ratio in the repeat runs, not every such curve was filed as active; the % refers to the signal ratio)
# In short: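 ER-beta-UAS-bla HEK293T (GripTite) cells in 2% charcoal-stripped FBS medium were preincubated 6 hr at 37C, dosed with compound, then stimulated with 1 nM E2 (final) for 16 hr; beta-lactamase reporter read by B/G FRET fluorescence after 2 hr substrate loading.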
# [10] = qHTS assay to identify small molecule agonists of the androgen receptor (AR) signaling pathway in the presence of an antagonist - cell viability counter screen (AID 1259379); note: nearly all actives have a fitted effect of over 25% in size; note: potency is the fitted concentration of half-maximal effect
# In short: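 MDA-kb2 human breast carcinoma cells (stable MMTV-luciferase, AR/GR responsive) were seeded 3,000 cells/well, pre-incubated 5 hr at 37C without CO2, then given 3.0uM nilutamide and compounds at 15 concentrations for 16 hr. Viability was read by CellTiter-Fluor fluorescence.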
# [11] = qHTS assay to identify small molecule agonists of the estrogen receptor beta (ER-beta) signaling pathway - cell viability counter screen (AID 1259380); note: nearly all actives have a fitted effect of over 30% in size; note: potency is the fitted concentration of half-maximal effect
# In short: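 ER-beta-UAS-bla HEK293T cells in medium with 2% charcoal-stripped FBS were preincubated 6 hr at 37C, dosed with compound in DMSO for 16 hr, then after the bla read, CellTiter-Glo was added for 30 min at room temperature; luminescence recorded.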
# [12] = qHTS assay to identify small molecule antagonists of the estrogen receptor beta (ER-beta) signaling pathway - cell viability counter screen (AID 1259382); note: series mostly up to about 92 µM; nearly all actives have a fitted effect of over 55% in size
# In short: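 ER-beta-UAS-bla HEK293T cells (2,000/well, 2% charcoal-stripped FBS) were pre-incubated 6 hr at 37C, then given compound plus 1nM final 17-beta-estradiol for 16 hr. Viability was read in the same wells by CellTiter-Glo luminescence after 30 min at room temperature.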
# [13] = qHTS assay to identify small molecule agonists or antagonists of the thyroid stimulating hormone receptor (TSHR) signaling pathway - wild type cell line counter screen (AID 1259384; calls by dose curve)
# In short: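 Wild-type HEK293 cells were plated 18 h at 37 C/5% CO2, pin-dosed with compound plus Ro20-1724 medium, held 30 min at room temperature, then given cAMP-d2 and anti-cAMP-cryptate; fluorescence was read after 1 h. Fifteen concentrations, triplicate.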
# [14] = target: Estrogen receptor (Homo sapiens) (UniProt P03372); assay: qHTS assay to identify small molecule antagonists of the estrogen receptor alpha (ER-alpha) signaling pathway using the BG1 cell line in the presence of 0.1 nM 17-beta-estradiol (AID 1259244); note: nearly all actives have a fitted effect of over 50% in size
# In short: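 VM7Luc4E2 cells (endogenous full-length ER-alpha, stable 4xERE-luciferase) were grown 5 days in phenol red-free medium with charcoal-stripped FBS, then exposed 22 h at 37C to compounds plus 0.1 nM (final) 17beta-estradiol; ONE-Glo luminescence read-out.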
# [15] = qHTS assay to identify small molecule antagonists of the sonic hedgehog signaling (Shh) pathway - cell viability counter screen (AID 1259367); note: nearly all actives have a fitted effect of over 55% in size; note: potency is the fitted concentration of half-maximal effect
# In short: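 NIH/3T3-derived Gli1-Luc reporter cells (2,000 per well) rested 4 hr at 37 C, then received DMSO compounds plus conditioned medium. After 23 hr of treatment, CellTiter-Fluor was added for 1 hr at 37C and fluorescence read.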
# [16] = target: Estrogen receptor (Homo sapiens) (UniProt P03372); assay: qHTS assay to identify small molecule agonists of the estrogen receptor alpha (ER-alpha) signaling pathway in the presence of an antagonist (AID 1259383; calls by dose curve; note: top concentration of the series differs between compounds; nearly all actives have a fitted effect of over 15% in size)
# In short: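 VM7Luc4E2 cells (endogenous full-length ER-alpha, 4×ERE-luciferase) were precultured 5 days in phenol red-free medium with 10% charcoal-stripped FBS, given 10.0nM ICI-182,780 (final), then treated with compounds at 15 concentrations for 22hr at 37C; luminescence read with ONE-Glo.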
# [17] = target: Androgen receptor (Homo sapiens) (UniProt P10275); assay: qHTS assay to identify small molecule antagonists of the androgen receptor (AR) signaling pathway using the MDA cell line in the presence of 0.5 nM R1881 (AID 1259243); note: potency is the fitted concentration of half-maximal effect; nearly all actives have a fitted effect of over 50% in size
# In short: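 MDA-kb2 human breast carcinoma cells carrying an MMTV-luciferase reporter (AR- and GR-responsive) were plated, rested 5 hr at 37C, dosed with compounds, then stimulated with 0.5 nM R1881 (final) for 16 hr; luminescence was read after ONE-Glo.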
# [18] = qHTS assay to identify small molecule phospholipidosis (PLD) inducers (AID 1259344; active = well fitted curve in the direction sought with a large enough effect; an effect the other way counts as inactive or inconclusive)
# In short: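 HepG2 cells on collagen I, attached 4 h at 37 C, were co-treated with compound and LipidTOX Red dye for 24 h at 37 C, then fixed with paraformaldehyde plus Hoechst 33342 and imaged by high-content microscopy for phospholipid accumulation.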
# [19] = target: Androgen receptor (Homo sapiens) (UniProt P10275); assay: qHTS assay to identify small molecule agonists of the androgen receptor (AR) signaling pathway in the presence of an antagonist (AID 1259381; calls by dose curve; note: nearly all actives have a fitted effect of over 15% in size)
# In short: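 MDA-kb2 human breast carcinoma cells carrying an MMTV-luciferase reporter (AR- and GR-responsive) were treated with compounds at 15 concentrations plus 3.0uM final nilutamide for 16hr at 37C without CO2; luminescence was read after ONE-Glo addition.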
# Chain of Estrogen receptor (Homo sapiens) (P03372 whole entry, looked up): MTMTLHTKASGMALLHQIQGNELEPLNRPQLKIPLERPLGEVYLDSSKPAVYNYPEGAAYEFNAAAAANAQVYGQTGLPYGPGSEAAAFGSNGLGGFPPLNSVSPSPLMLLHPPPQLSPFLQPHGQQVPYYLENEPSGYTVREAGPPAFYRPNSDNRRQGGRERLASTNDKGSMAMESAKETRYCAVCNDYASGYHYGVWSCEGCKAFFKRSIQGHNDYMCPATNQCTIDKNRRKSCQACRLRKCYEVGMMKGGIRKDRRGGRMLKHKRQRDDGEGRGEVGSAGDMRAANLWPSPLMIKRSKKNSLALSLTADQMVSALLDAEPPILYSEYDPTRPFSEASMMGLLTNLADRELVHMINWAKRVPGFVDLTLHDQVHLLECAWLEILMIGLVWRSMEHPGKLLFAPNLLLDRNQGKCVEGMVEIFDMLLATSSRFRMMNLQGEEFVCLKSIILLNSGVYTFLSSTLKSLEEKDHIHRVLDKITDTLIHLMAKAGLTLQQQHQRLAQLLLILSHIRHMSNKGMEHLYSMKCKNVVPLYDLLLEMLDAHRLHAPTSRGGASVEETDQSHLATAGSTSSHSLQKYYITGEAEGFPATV
# Chain of Estrogen receptor beta (Homo sapiens) (Q92731 whole entry, looked up): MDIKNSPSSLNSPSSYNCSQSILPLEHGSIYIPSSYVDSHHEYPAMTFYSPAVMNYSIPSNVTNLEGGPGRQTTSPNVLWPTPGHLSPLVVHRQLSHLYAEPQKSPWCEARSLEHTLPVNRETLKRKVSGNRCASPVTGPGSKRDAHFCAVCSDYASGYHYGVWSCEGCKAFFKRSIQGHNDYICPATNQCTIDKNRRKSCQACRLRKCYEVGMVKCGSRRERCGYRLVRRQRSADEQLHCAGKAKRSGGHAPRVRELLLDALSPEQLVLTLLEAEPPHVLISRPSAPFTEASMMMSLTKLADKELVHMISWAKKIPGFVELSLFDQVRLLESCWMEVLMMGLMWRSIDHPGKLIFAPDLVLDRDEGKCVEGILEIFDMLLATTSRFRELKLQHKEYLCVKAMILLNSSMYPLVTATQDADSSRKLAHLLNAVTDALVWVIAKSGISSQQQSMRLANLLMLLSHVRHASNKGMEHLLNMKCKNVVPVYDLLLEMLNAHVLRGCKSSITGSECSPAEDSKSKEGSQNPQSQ
# Chain of Androgen receptor (Homo sapiens) (P10275 whole entry, looked up): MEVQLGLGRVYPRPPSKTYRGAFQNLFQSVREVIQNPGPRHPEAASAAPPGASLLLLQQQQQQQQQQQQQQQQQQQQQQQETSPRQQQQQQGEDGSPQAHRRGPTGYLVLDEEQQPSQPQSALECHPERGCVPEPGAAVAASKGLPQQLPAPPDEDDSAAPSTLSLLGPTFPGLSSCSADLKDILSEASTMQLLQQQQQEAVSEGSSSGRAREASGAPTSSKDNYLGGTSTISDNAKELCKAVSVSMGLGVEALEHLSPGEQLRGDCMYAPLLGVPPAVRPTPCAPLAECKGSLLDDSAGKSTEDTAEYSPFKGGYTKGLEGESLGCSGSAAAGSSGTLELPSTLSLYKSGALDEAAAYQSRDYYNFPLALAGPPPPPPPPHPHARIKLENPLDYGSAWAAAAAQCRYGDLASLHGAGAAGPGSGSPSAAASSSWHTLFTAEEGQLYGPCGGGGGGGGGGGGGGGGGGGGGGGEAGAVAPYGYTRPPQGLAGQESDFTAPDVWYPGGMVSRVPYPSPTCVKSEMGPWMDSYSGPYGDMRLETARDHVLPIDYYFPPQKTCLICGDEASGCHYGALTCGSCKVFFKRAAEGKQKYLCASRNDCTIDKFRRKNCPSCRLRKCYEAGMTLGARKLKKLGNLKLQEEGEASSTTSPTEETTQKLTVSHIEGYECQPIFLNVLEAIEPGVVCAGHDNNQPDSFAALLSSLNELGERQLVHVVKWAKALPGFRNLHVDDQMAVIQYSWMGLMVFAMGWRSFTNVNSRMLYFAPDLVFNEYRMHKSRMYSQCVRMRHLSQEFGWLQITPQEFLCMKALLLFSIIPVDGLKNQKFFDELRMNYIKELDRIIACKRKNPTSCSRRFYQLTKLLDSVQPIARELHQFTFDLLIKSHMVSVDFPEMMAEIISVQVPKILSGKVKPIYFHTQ
SMILES,Potency [1],Potency [2],Potency [3],outcome [4],Potency [5],Potency [6],Potency [7],Potency [8],Potency [9],Potency [10],Potency [11],Potency [12],outcome [13],Potency [14],Potency [15],Potency [16],Potency [17],outcome [18],Potency [19]
c1ccc(NNc2ccccc2)cc1,inactive,inactive,15.4 µM (active),inactive,inactive,inactive,inactive,inactive,inactive,inactive,inactive,inactive,inactive,–,–,–,–,–,–
CNC(=O)Oc1cccc2c1OC(C)(C)O2,inactive,inactive,inactive,inactive,inactive,inactive,inactive,–,–,inactive,inactive,inactive,inactive,inactive,inactive,inactive,–,–,–
C[C@]12CCC(=O)C(O)=C1CC[C@@H]1[C@@H]2CC[C@]2(C)C(=O)CC[C@@H]12,inactive,inactive,inactive,inactive,inactive,inactive,–,–,–,–,24.3 µM (active),inactive,–,inactive,inactive,inactive,–,–,–
COC(=O)c1sccc1S(=O)(=O)NC(=O)Nc1nc(C)nc(OC)n1,inactive,inactive,inactive,inactive,inactive,inactive,inactive,inactive,inactive,inactive,inactive,inactive,inactive,inactive,inactive,inactive,–,–,–
C=CCN(CC=C)C(=O)C(Cl)Cl,inactive,inactive,inactive,inactive,inactive,inactive,inactive,inactive,inactive,inactive,inactive,inactive,inactive,–,inactive,–,–,–,–
C=C(C)[C@H]1Cc2c(ccc3c2O[C@@H]2COc4cc(OC)c(OC)cc4[C@@H]2C3=O)O1,0.0486 µM (active),78 nM (active) and 54.5 nM (active) and 106 nM (active),inactive,inactive,24.7 µM (active) and inactive,inactive,19.6 nM (active) and 5.45 µM (active) and inactive,–,–,55.2 nM (active) and 38.6 nM (active) and 47.3 nM (active),inactive,inactive,inactive,–,22 µM (active) and 6.11 µM (active),–,31 nM (active) and 19.3 nM (active) and 47.3 nM (active),inactive,inactive
C=CC(=O)OCCO,inactive,inactive,inactive,inactive,–,inactive,24.7 µM (active) and 27.3 µM (active),inactive,inactive,inactive,inactive,inactive,inactive,–,–,–,–,–,–
CCCCCCCCC(=O)NCc1ccc(O)c(OC)c1,inactive,inactive,inactive,inactive,inactive,inactive,12.2 µM (active) and inactive,–,–,–,inactive,inactive,inactive,inactive,inactive,inactive,–,inactive,–
Cc1ccc(N)c(N)c1,inactive,inactive,–,inactive,inactive,1.73 µM (active) and 1.54 µM (active),24.4 µM (active),inactive,–,inactive,inactive,inactive,inactive,–,–,–,–,–,–
C=C(C)C(=O)OCC1CO1 (configuration not stated),inactive,inactive,inactive,inactive,inactive,inactive,inactive,inactive,inactive,–,inactive,inactive,inactive,inactive,inactive,inactive,–,–,–
O=C(O)C(F)(F)C(F)(F)C(F)(F)C(F)(F)C(F)(F)C(F)(F)C(F)(F)F,inactive,inactive,–,inactive,inactive,inactive,inactive,inactive,–,inactive,30.6 µM (active) and 24.3 µM (active),inactive,inactive,–,inactive,–,–,–,–
O=C(CCl)c1ccccc1,inactive,inactive,inactive,inactive,inactive,inactive,–,–,inactive,–,inactive,inactive,inactive,–,–,–,–,–,–

# From PubChem BioAssay (Tox21)
